Compound activity from PubChem.
Pf growth 48h = Primary qHTS for delayed death inhibitors of the malarial parasite plastid, 48 hour incubation. P. falciparum luciferase growth in erythrocytes, 48 h. Potency, µM (series often up to 28.7 µM), without a hit: at the top dose activity change, negative = inhibition, usual class: inhibitors. hit rate 5.9% among 310,000. AID 504832, 2011; also: potency is read from the fitted curve at half-maximal effect
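A one-generation exposure of luciferase-tagged malaria parasites in RPMI 1640/Albumax erythrocyte culture, 37 C and 5% CO2. Inhibition is inferred from decreased luminescence after adding detection reagent.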
HCV inhibitor = qHTS Assay for Inhibitors of Hepatitis C Virus (HCV); AID 651820, 2012; hit rate 3.4% among 340,000; Huh7.5.1 HCVcc-Cre infection, luciferase reporter, 44 h; Potency, µM (doses to about 41.8 µM), for the others: at the top dose activity change, negative = inhibition, actives largely listed as inhibitors; also: potency is read from the fitted curve at half-maximal effect
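Whole-lifecycle infectious HCVcc-Cre system; cells 1,000/well, compound then virus (~0.5 moi) added 4 h after plating, 44 h culture. Luciferase read 15 sec following 15 min substrate incubation, room temp.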
HCMV antiviral = qHTS Assay for inhibitors of the human cytomegalovirus (HCMV). HFF cells, HCMV-luciferase reporter, 72 h; stronger effect = lower value. activity change, negative = inhibition, % at 57.5 µM. hit rate 4.5% among 410,000; in the data active = activity change below about -60%; inconclusive = no clear call, values can overlap the other calls; inactive = above about -39%
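Steps: HFFs plated, 16 h 37C; compounds added; HCMV-luciferase added to MOI 1 PFU/cell; 72 h 37C; OneGlo reagent, 5 min room temperature; luminescence read, normalized to controls.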
Pf growth 96h = Primary qHTS for delayed death inhibitors of the malarial parasite plastid, 96 hour incubation | P. falciparum luciferase reporter growth, 96 h | Potency, µM (top dose mostly 28.7 µM), without a hit: at the top dose activity change, negative = inhibition, actives largely listed as inhibitors | hit rate 6.9% among 320,000; also: potency is read from the fitted curve at half-maximal effect
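Erythrocytes infected with luciferase-expressing P. falciparum were dispensed at 2% hematocrit and 0.05% parasitemia (final), then incubated with compounds 96 hours at 37 C in 5% CO2. Luminescence after detection reagent addition reported growth.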
* marks the source's active call; other numbers are inactive results; ? = inconclusive; · = no result given; [ ] = another dose, or the depositor's remark. Only some compounds are listed: those with a hit (about 13% of all), similar ones and a draw of the others. Unless noted, calls follow the shape of the dose curve; as a rule, active = well fitted inhibition curve with a large enough effect; inconclusive = small, poorly fitted or top-dose-only effect, or another doubt; inactive = no such curve, though single readings can be large or run the other way. % is scaled to controls: 0 for no effect and ±100 for the full control effect.

SMILES | Pf growth 48h | HCV inhibitor | HCMV antiviral | Pf growth 96h
CN1C(=O)C(O)(CC(=O)c2ccccc2O)c2cc(Br)ccc21 (configuration not stated) | ? | 21% | 7 | 1.2µM*
Cc1ccc(C(=O)Nc2ccc3oc(-c4ccccc4C)nc3c2)cc1 | · | · | -32 | ·
CCOc1ccc(C(=O)O/N=C(\N)c2ccccn2)cc1OCC | -97% | 13µM* | 42 | 66%
O=C(CCCC(=O)c1ccc(F)cc1)c1ccc(F)cc1 | · | 0% | -80* | 169%
C=CCCC1CN(Cc2ccc(OC)cc2)S(=O)(=O)c2c(F)cccc2O1 (configuration not stated) | · | · | 0 | ·
CCN(CC)CCCNC(=O)c1c(O)c2ccccc2n(Cc2ccccc2)c1=O | 9.3µM* | -20% | -19 | 44%
O=C(CSc1nc2ccccc2n1Cc1ccc(F)c(Cl)c1)N1CCN(c2ccc(F)cc2)CC1 | · | · | -1 | ·
C[C@]12C(=O)N(c3cccc(Cl)c3)C(=O)N1[C@H]1c3ccccc3OC[C@@H]1[C@H]2c1ccccc1 | 0% | -1% | · | 10µM*
O=C(NCc1ccncc1)[C@@H]1CCCN1C(=O)[C@@H]1CCCN1C(=O)c1ccccc1Cl | · | · | 1 | ·
Cc1oc(-c2ccccc2Cl)nc1CSCC(=O)N1CCCC1 | -19% | ? | -78* | 54%
COc1ccc(C(=O)Nc2oc(-c3ccccc3)c(-c3ccccc3)c2C#N)cc1OC | ? | 11µM* | 12 | ?
CCC(CC)C(=O)N1CCc2cc(OC)c(OC)cc2C1COc1ccc2c(C)cc(=O)oc2c1 (configuration not stated) | · | · | 3 | ·
O=C(C1CCCN(Cc2ccccc2F)C1)N1CCCC1 (configuration not stated) | ? | 11% | -31 | 8%
O=C(CCS(=O)(=O)c1cc2c3c(c1)CCN3C(=O)CC2)Nc1cccc(Br)c1 | · | · | -15 | ·
CC(=O)N1c2ccc(S(=O)(=O)N3CCCCCC3)cc2CC1C(=O)NCc1cccc(C)c1 (configuration not stated) | · | · | 3 | ·
O=C(Nc1cccnc1)c1ccc2c(c1)C(=O)N(Cc1cccnc1)C2=O | 3% | 17% | -4 | 9.3µM*
CCC(C)(C)n1nnnc1C(c1cc2cc(C)cc(C)c2[nH]c1=O)N1CCN(C(=O)c2ccco2)CC1 (configuration not stated) | ? | -10% | -11 | 1.7µM*
COc1ccc(C(C(=O)NCC2CCCO2)N(C(=O)CNC(=O)c2cccs2)c2ccc(C)cc2)cc1OC (configuration not stated) | 10µM* | 4% | -29 | -4%
Oc1ccc(Nc2ccnc3cc(Cl)ccc23)cc1 | 1µM* | -2% | -12 | 1.9µM*
CN1/C(=C\C(=O)CSc2nnc(N)s2)C(C)(C)c2ccccc21 | 4% | -8% | ? | 0%
Cc1ccc(Cn2cccc2/C=C2/C(=N)N3C=CSC3=NC2=O)cc1 | 2% | ? | 29 | 6.6µM*
CCc1cc2c(cc3c(=O)n(CC(=O)NC(C)c4ccccc4)ncn32)s1 (configuration not stated) | · | · | -9 | ·
CCCCOc1ccc(Cn2c(=O)sc3ccccc32)cc1OC | · | · | 12 | ·
Cc1cc2c(n1-c1ccc(C(=O)NCC(C)c3ccccc3)cc1)CCCC2 (configuration not stated) | · | · | -61* | ·
COCCNC(=O)c1c(N)sc2c1CCCC2 | 9.3µM* | 3% | · | ?
C[C@@H]1Cc2ccccc2N1NC(=O)c1ccc(Cl)c(S(N)=O)c1 (some centres not stated) | -19%[12.8 µM] | · | · | -26%[12.8 µM]
COc1ccc(OC)c(-c2csc(NC(=O)Cc3cc(OC)c(OC)c(OC)c3)n2)c1 | ? | 11µM* | -37 | -21%
CCOC(=O)c1cc(-c2ccccc2)n(CC(=O)Nc2cc(Cl)c(OC)cc2OC)c1C | · | · | 33 | ·
O=C(NCc1ccc(F)cc1)c1cc2cccc3c2n1CCS3 | · | · | -70* | ·
NNC(=O)c1cccc(Cn2cc(Br)c([N+](=O)[O-])n2)c1 | ? | 3% | -12 | -15%
